Test results taken from the supplement of paper PMC12645437, “Orthogonal IMiD-Degron Pairs Induce Selective Protein Degradation in Cells” (ACS Chemical Biology, 2025).
In all, about 8,300 sequences were measured (“log2 fold change of degron read counts, EGFP-low vs EGFP+ sorted cells (limma voom), compound-induced degradation”: median about -1.1, highest 2% from about 3.2 on). For the sample, the highest values were picked, then their nearest neighbours and some sequences at random.

T1: CRBN, Q96SW2
T1 chain: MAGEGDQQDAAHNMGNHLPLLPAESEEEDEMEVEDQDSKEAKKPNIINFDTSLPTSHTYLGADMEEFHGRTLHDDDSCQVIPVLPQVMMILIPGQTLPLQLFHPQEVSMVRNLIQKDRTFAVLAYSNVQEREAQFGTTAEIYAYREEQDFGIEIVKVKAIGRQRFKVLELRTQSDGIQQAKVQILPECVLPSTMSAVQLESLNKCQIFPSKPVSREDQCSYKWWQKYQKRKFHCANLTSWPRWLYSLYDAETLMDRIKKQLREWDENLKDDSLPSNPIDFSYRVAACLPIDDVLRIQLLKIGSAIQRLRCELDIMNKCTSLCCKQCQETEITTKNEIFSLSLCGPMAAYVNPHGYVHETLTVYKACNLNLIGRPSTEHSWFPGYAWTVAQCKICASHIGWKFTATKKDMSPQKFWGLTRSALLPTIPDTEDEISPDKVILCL


Target: T1, CRBN, Q96SW2
Experiment: log2 fold change of degron read counts, EGFP-low vs EGFP+ sorted cells (limma voom), compound-induced degradation; higher = more compound-induced degradation of the degron-EGFP fusion; degrons are variants of IKZF1/3 zinc finger 2; compound dose not given here
Conditions: Jurkat, 18 h
[1] = compound: compound 19 (5-tert-butyl-thalidomide)
[2] = compound: compound 22 (5-morpholino-thalidomide)
[3] = compound: compound 33 (diphenyl IMiD analogue)
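Further: pooled lentiviral library of zinc finger degron-EGFP fusions in mCherry-positive Jurkat cells, FACS-sorted after compound exposure, with degron abundance counted by next-generation sequencing.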

Sequence | log2 fold change of degron read counts [1] | log2 fold change of degron read counts [2] | log2 fold change of degron read counts [3] | log2 fold change of degron read counts (compound: thalidomide)
FMCEICGRDFTQKGNLLRHIKL [46F_47M_49E_50I_52G_53R_54D_55F_67L_, Q9UKT9] | -4.1 | -3.78 | -2.1 | -2.87
FECDVCGANFTQKGNLLRHIKL [46F_47E_49D_50V_52G_53A_54N_55F_67L_, Q9UKT9] | -1.89 | -2.52 | 0.03 | -0.264
FRCPVCGANFTQKGNLLRHIKL [46F_47R_49P_50V_52G_53A_54N_55F_67L_, Q9UKT9] | -0.729 | -0.0361 | 1.6 | 1.18
FECNVCGANFTQKGNLLRHIKL [46F_47E_49N_50V_52G_53A_54N_55F_67L_, Q9UKT9] | -2.58 | -1.81 | 0.845 | 0.642
FWCNVCGANFTQKGNLLRHIKL [46F_47W_49N_50V_52G_53A_54N_55F_67L_, Q9UKT9] | 1.2 | 3.53 | 1.36 | -0.0957
FICPVCGANFTQKGNLLRHIKL [46F_47I_49P_50V_52G_53A_54N_55F_67L_, Q9UKT9] | -1.07 | 2.83 | 1.95 | 2.35
FWCDVCGANFTQKGNLLRHIKL [46F_47W_49D_50V_52G_53A_54N_55F_67L_, Q9UKT9] | 1.91 | 3.89 | 0.9 | -0.759
FVCDVCGANFTQKGNLLRHIKL [46F_47V_49D_50V_52G_53A_54N_55F_67L_, Q9UKT9] | -1.78 | 0.744 | 0.282 | 0.237
FFCPVCGANFTQKGNLLRHIKL [46F_47F_49P_50V_52G_53A_54N_55F_67L_, Q9UKT9] | 2.53 | 3.51 | 1.89 | 1.22
FYCNVCGANFTQKGNLLRHIKL [46F_47Y_49N_50V_52G_53A_54N_55F_67L_, Q9UKT9] | 0.97 | 2.35 | 0.921 | -0.663
FSCEICGHWFTQKGNLLRHIKL [46F_47S_49E_50I_52G_53H_54W_55F_67L_, Q9UKT9] | -2.92 | -3.14 | -2.71 | -2.77
FRCNICGAMFTQKGNLLRHIKL [46F_47R_49N_50I_52G_53A_54M_55F_67L_, Q9UKT9] | -1.41 | -1.24 | -0.539 | -0.171
FKCPICGHGFTQKGNLLRHIKL [46F_47K_49P_50I_52G_53H_54G_55F_67L_, Q9UKT9] | -2.34 | -2.29 | -2.14 | -1.69
FYCPVCGAKFTQKGNLLRHIKL [46F_47Y_49P_50V_52G_53A_54K_55F_67L_, Q9UKT9] | 2.58 | 2.82 | 1.14 | 0.354
FSCEVCGAHFTQKGNLLRHIKL [46F_47S_49E_50V_52G_53A_54H_55F_67L_, Q9UKT9] | 2.19 | 0.401 | 0.505 | 0.0402
FLCEICGAMFTQKGNLLRHIKL [46F_47L_49E_50I_52G_53A_54M_55F_67L_, Q9UKT9] | -0.288 | -1.63 | 0.563 | 0.887
FHCEICGAMFTQKGNLLRHIKL [46F_47H_49E_50I_52G_53A_54M_55F_67L_, Q9UKT9] | 2.38 | 1.87 | 1.06 | -0.251
FQCEICGAMFTQKGNLLRHIKL [46F_47Q_49E_50I_52G_53A_54M_55F_67L_, Q9UKT9] | -0.0508 | 2.24 | 2.45 | 3.57
FACEICGAMFTQKGNLLRHIKL [46F_47A_49E_50I_52G_53A_54M_55F_67L_, Q9UKT9] | 3.3 | 1.74 | 0.378 | -0.0211
FGCEICGAMFTQKGNLLRHIKL [46F_47G_49E_50I_52G_53A_54M_55F_67L_, Q9UKT9] | 3 | 2.34 | 1.39 | 0.523
FECEICGAMFTQKGNLLRHIKL [46F_47E_49E_50I_52G_53A_54M_55F_67L_, Q9UKT9] | -0.963 | -1.94 | 0.392 | 1.16
FFCEICGAMFTQKGNLLRHIKL [46F_47F_49E_50I_52G_53A_54M_55F_67L_, Q9UKT9] | 3.34 | 3.12 | 1.91 | 0.537
FMCEICGAMFTQKGNLLRHIKL [46F_47M_49E_50I_52G_53A_54M_55F_67L_, Q9UKT9] | -0.964 | -0.957 | 1.9 | 0.514
FWCEICGAMFTQKGNLLRHIKL [46F_47W_49E_50I_52G_53A_54M_55F_67L_, Q9UKT9] | 3.33 | 3.63 | 2.34 | 0.517
FNCEICGAMFTQKGNLLRHIKL [46F_47N_49E_50I_52G_53A_54M_55F_67L_, Q9UKT9] | 1.65 | -0.456 | -0.467 | -0.552
FCCEICGAMFTQKGNLLRHIKL [46F_47C_49E_50I_52G_53A_54M_55F_67L_, Q9UKT9] | 2.28 | 1.35 | 2.11 | 1.39
FDCEICGAMFTQKGNLLRHIKL [46F_47D_49E_50I_52G_53A_54M_55F_67L_, Q9UKT9] | 0.132 | -1.04 | -0.408 | 0.217
LDCNQCGFQCTQKGNLLRHIKL [46L_47D_49N_50Q_52G_53F_54Q_55C_67L_, Q9UKT9] | -2.46 | -2.61 | -2.96 | -1.93
